Laboratory results taken from PubChem BioAssay AID720700 (The Scripps Research Institute Molecular Screening Center, 2013).
Out of some 370,000 compounds screened, about 3,100 (0.84%) were called active. The entries come from a sample that favours actives as a whole. Values without a mark were called inactive. Rule as the data show it: active = inhibition above about 9.5%; inactive = the rest.

Target: 1-phosphatidylinositol 4,5-bisphosphate phosphodiesterase gamma-1 (Homo sapiens) (UniProt P19174)
Assay: blockers of human PLCG1 activity – biochemical, fluorescence, purified enzyme, primary screen (AID 720700)
Conditions: purified PLC-gamma1, fluorogenic substrate, at 12.2 µM, hits give high values

Chain of 1-phosphatidylinositol 4,5-bisphosphate phosphodiesterase gamma-1 (Homo sapiens) (P19174 whole entry, looked up): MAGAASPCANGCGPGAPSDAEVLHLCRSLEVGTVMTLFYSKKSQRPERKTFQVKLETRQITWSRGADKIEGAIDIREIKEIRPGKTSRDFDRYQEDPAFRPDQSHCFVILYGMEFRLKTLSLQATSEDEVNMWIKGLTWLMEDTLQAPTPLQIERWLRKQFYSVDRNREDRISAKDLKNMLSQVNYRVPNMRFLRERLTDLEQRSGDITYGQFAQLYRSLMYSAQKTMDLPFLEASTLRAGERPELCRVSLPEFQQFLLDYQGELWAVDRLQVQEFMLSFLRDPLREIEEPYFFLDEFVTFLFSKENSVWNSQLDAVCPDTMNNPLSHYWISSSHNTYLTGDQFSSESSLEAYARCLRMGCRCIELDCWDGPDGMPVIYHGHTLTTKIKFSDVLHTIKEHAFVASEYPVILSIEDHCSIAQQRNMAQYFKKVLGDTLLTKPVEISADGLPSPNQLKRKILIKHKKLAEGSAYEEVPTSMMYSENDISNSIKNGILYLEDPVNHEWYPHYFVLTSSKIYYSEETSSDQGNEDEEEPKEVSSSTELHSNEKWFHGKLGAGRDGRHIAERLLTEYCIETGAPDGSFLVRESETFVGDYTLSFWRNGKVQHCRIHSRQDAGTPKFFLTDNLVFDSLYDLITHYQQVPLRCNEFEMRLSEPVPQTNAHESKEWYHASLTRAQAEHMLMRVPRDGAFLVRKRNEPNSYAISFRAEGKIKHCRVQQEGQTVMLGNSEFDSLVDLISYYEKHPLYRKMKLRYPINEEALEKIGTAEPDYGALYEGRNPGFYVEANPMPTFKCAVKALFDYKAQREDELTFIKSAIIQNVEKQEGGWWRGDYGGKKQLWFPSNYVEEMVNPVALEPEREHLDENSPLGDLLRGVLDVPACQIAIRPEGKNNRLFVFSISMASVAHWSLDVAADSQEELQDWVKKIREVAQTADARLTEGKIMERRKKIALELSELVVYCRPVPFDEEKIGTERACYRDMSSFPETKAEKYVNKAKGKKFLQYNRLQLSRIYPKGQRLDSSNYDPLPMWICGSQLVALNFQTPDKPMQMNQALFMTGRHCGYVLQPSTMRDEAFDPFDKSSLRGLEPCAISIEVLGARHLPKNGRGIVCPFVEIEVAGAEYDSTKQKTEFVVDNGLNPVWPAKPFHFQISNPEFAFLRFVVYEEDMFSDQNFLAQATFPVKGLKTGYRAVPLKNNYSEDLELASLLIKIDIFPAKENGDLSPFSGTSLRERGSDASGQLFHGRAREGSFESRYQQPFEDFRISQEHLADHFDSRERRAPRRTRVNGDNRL

Row | Compound | inhibition
1 | N#C[C@]1(S(=O)(=O)c2ccccc2)C[C@@H]2ON=C(c3cccc(Br)c3)[C@@H]2C1 | 9.78% (active)
2 | Fc1ccc2nc(COCc3nc4ccc(F)cc4[nH]3)[nH]c2c1 | -0.44%
3 | CC(NCc1ccco1)C(=O)N1CCCCC1 (stereo not drawn) | -2.37%
4 | O=C(OC12CCCN(C1)/C(=C/c1cccnc1)C2)C1CCCC1 (stereo not drawn) | 2.54%
5 | O=C1N[C@H](Cc2c[nH]c3ccccc23)COC(=O)[C@H](Cc2ccc(F)cc2)C/C=C\C[C@H]1CC(=O)N(CCO)Cc1ccccc1 | 1.6%
6 | O=C(NC1CCC1)c1ccc(C#CC2CC2)cn1 | -0.59%
7 | CN(C(=O)CSc1nnc(N)s1)c1c(N)n(Cc2ccccc2)c(=O)[nH]c1=O | -0.92%
8 | C=CCn1c(SCn2nnc3ccccc3c2=O)nnc1-c1ccc(Cl)cc1 | 11.2% (active)
9 | C=CCN(c1ccc(Cl)cc1)S(=O)(=O)c1cccc(C(=O)OCC(=O)N(C)C)c1 | 14% (active)
10 | Nc1[nH]c(/C=C2/CCCCC2n2[nH]c(=O)n(-c3ccccc3)c2=O)c(Cc2ccccc2)[n+]1Cc1ccccc1 (stereo not drawn) | -3.57%
11 | COC(=O)[C@]1(C#N)CC(=O)N(CC2CCCCC2)[C@@H]1c1ccccc1 | 8.67%
12 | CNC(=O)C[C@H]1C(=O)N(c2ccc(OC)cc2)C[C@@H]1Cc1ccccc1 | 1.07%
13 | O=C(CSc1ccccc1)Nc1cccc(S(=O)(=O)N2CCCCC2)c1 | 5.78%
14 | O=[N+]([O-])c1cc(S(=O)(=O)N2CCCC2)ccc1NN=C1CCCC1 | 7.15%
15 | O=c1c([N+](=O)[O-])cccn1Cc1ccc(F)cc1Cl | 3.37%
16 | COC(=O)[C@H](C(C)C)N(CCCc1cn(Cc2ccccc2)nn1)S(=O)(=O)c1ccc(F)cc1Br | 0.35%
17 | Cc1cccc(C)c1NC(=O)CN1C(=O)C(C)Oc2ccccc21 (stereo not drawn) | 1.55%
18 | COc1cccc(Cn2cc(COC(=O)Nc3ccc(F)cc3)nn2)c1 | -1.49%
19 | CC(N=Cc1nc(-c2ccccc2)oc1O)c1ccccc1 (stereo not drawn) | 14.1% (active)
20 | CC[C@]12c3[nH]c4ccc(Cl)cc4c3CCN1C(=O)[C@@H](CC(=O)NCCN1CCOCC1)C[C@@H]2C(=O)N1CCN(C(=O)C2CC2)CC1 | 0.47%
21 | Cc1cc(C)cc(NS(=O)(=O)c2ccc(Oc3ncc(C(F)(F)F)cc3Cl)cc2)c1 | -1.75%
22 | COc1ccc(-c2ccc(CNCCCN3CCOCC3)o2)cc1Cl | 1.38%
23 | Clc1ccc(C2[C@H]3CN(CC4CCCCC4)[C@H](c4ccccc4)C34CC2(c2cccnc2)C4)cn1 (stereo partly drawn) | 12.1% (active)
24 | CCC(=O)c1c(CC)c2n3c1=CC[C@H]3CC(Br)C=2 (stereo partly drawn) | -6.13%
25 | CC1(C)Cc2nc3sc4c(SCC(=O)NC(c5ccccc5)c5ccccc5)ncnc4c3cc2CO1 | -1.56%
26 | O=C(/C=C/c1c(F)cccc1Cl)Nc1nn[nH]n1 | 12.5% (active)
27 | C[C@H](C(=O)N(C)c1ccccc1)[C@@H](O)c1ccc(Cl)cc1 | 0.47%
28 | O=C(CSc1nnc(-c2ccncc2)n1-c1ccc(Cl)cc1)Nc1ccc(C(=O)O)cc1 | -0.57%
